# Source: PubChem (National Center for Advancing Translational Sciences (NCATS))
# An excerpt weighted towards active compounds, which were near 2.8% of everything screened.
# HTT ATP protect = Huntington cell model cytoprotection by ATP luminescence | PC12 HTT-Q103 induced, cytoprotection, ATP luminescence, 40 h | AID 1471 | actives 0.14% (n = 230,000) | Potency, µM (series often up to 56.4 µM), for the others: cytoprotection (ATP increase), actives largely listed as activators; also: potency is read from the fitted curve at half-maximal effect; % of control where 0% means no effect; nearly all actives have a fitted effect of over 45% in size
#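 Cells were plated at 1500 per well in phenol red-free DMEM with 5% equine and 5% calf serum. Tebufenozide (100 nM final) and compounds were added, then ATPlite reagent, and luminescence was read.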
# HepG2 tox-1 = counter-screen for TGF-b inhibitors: cytotoxicity in HepG2 cells; HepG2 CAGA-GFP viability, ATP luminescence, 18 h; Potency, µM (top dose mostly 46.1 µM), for the others: at the highest dose activity change, negative = cytotoxicity, usual class: cytotoxic; actives 0.76% (n = 410,000); also: potency is read from the fitted curve at half-maximal effect
#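 HepG2 CAGA-GFP cells (1000/well, DMEM with 1% FBS) received compound, then TGF-beta at 500 pg/mL final, and were incubated 18 hours at 37 degrees C. Viability was read by CellTiter-Glo luminescence. Media-only wells were set as complete cell-killing and DMSO as no toxicity.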
# ATXN2 expr inh = reduces ATXN2 reporter expression in HEK-293 cells; AID 1745845; Potency, µM (highest dose often 57 µM), without a hit: top-dose activity change, negative = inhibition, most hits filed as inhibitors; actives 0.72% (n = 360,000); HEK-293 ATXN2-luciferase reporter, luminescence, 24 h; also: potency is read from the fitted curve at half-maximal effect; % is scaled to controls: 0 for no effect and ±100 for the full control effect; nearly all actives have a fitted effect of over 55% in size
#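 qHTS (up to 57 uM final) was run with 24 h compound exposure of reporter cells at 37 °C. Each well was multiplexed: SteadyGlo luminescence measured ATXN2-luciferase expression after a fluorogenic Gly-Phe-AFC viability readout (25 uM final).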
# ATXN viability = viability counter-screen for ATXN expression inhibitors; actives 0.49% (n = 400,000); S2 cells (HEK-293 line with an ATXN2-luciferase reporter) viability, CellTiter-Fluor protease fluorescence, 24 h; Potency, µM (titrated, usually from 56.7 µM), actives largely listed as cytotoxic; also: potency is read from the fitted curve at half-maximal effect; nearly all actives have a fitted effect of over 40% in size
# TGFb inhibitor = TGF-b pathway inhibition. HepG2 CAGA-GFP TGF-b/SMAD3 reporter, GFP fluorescence, 18 h; TGF-beta stimulated, 500 pg/mL final. Potency, µM (series often up to 46.1 µM), without a hit: at the highest dose activity, negative = inhibition, most hits filed as inhibitors. actives 1.2% (n = 410,000). AID 588855; also: potency is read from the fitted curve at half-maximal effect; % is scaled to controls: 0 for no effect and ±100 for the full control effect; nearly all actives have a fitted effect of over 65% in size
#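 HEPG2 CAGA-GFP reporter cells (1000/well, DMEM with 1% FBS) received compounds, then recombinant TGF-beta at 500 pg/mL final for 18 hours at 37 degrees C. Per-cell GFP summed per well was normalised to unstimulated and stimulated DMSO controls before curve fitting.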
# HttQ103 aggreg = mutant huntingtin aggregation inhibition; PC12 HttQ103-GFP aggregates, Acumen cytometry, 40 h; Potency, µM (doses to about 46.1 µM), for inactives: at the highest dose activity change, negative = inhibition, usual class: inhibitors; actives 1.1% (n = 220,000); also: potency is read from the fitted curve at half-maximal effect; % is scaled to controls: 0 for no effect and ±100 for the full control effect; nearly all actives have a fitted effect of over 60% in size
#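 Aggregate formation scored by laser-scanning cytometer (488 excitation, 500–530 emission) in lysed PC12 cells expressing Q103-GFP after 100 nM tebufenozide induction; library tested in dose series, with ATPLite reagent added in the multiplex.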
# TGFb confirm = TGF-b pathway inhibition, cherry-pick retest | Potency, µM (highest dose often 46.1 µM), for inactives: top-dose activity, negative = inhibition, actives largely listed as inhibitors | actives 63% (n = 1,600) | shares compounds with TGFb inhibitor | HepG2 CAGA-GFP TGF-b reporter, GFP fluorescence, 18 h; cells stimulated with TGF-beta, 500 pg/mL | AID 720534; also: potency is read from the fitted curve at half-maximal effect; % is scaled to controls: 0 for no effect and ±100 for the full control effect; nearly all actives have a fitted effect of over 65% in size
# HepG2 tox-2 = counter-screen for TGF-b inhibitors: cytotoxicity in HepG2 cells | actives 27% (n = 1,600) | HepG2 CAGA-GFP viability, ATP luminescence, 18 h; cells stimulated with TGF-beta, 500 pg/mL | Potency, µM (series often up to 46.1 µM), for the others: top-dose activity, negative = cytotoxicity, hits mostly inhibitors | shares compounds with TGFb inhibitor; also: potency is read from the fitted curve at half-maximal effect; % is scaled to controls: 0 for no effect and ±100 for the full control effect; nearly all actives have a fitted effect of over 70% in size
# TGFb CCL64 inh = blocks TGF-b signaling in CCL64 reporter cells. Potency, µM (top dose mostly 46.1 µM), without a hit: top-dose activity, negative = inhibition, usual class: inhibitors. shares compounds with TGFb inhibitor. CCL64 CAGA-GFP reporter, TGF-b stimulated, GFP fluorescence, 18 h. actives 41% (n = 1,600); also: potency is read from the fitted curve at half-maximal effect; nearly all actives have a fitted effect of over 65% in size
# COP TGFb inh = validation of TGF-b inhibitors in HepG2 COP promoter reporter | shares compounds with TGFb inhibitor | HepG2 COP-GFP TGF-b reporter, GFP fluorescence, 18 h; cells stimulated by added recombinant TGF-beta | Potency, µM (top dose mostly 46.1 µM), without a hit: top-dose activity, negative = inhibition, actives largely listed as inhibitors | actives 3% (n = 1,600) | AID 720537; also: potency is read from the fitted curve at half-maximal effect; nearly all actives have a fitted effect of over 70% in size
# SK-N-SH 3D tox = reduced viability of SK-N-SH 3D spheroids, orthogonal test | SK-N-SH 3D spheroid viability, PI/Hoechst imaging, 72 h | actives 70% (n = 65) | shares compounds with ATXN2 expr inh | AID 1347135 | Potency, µM (top dose mostly 30.7 µM), most hits filed as inhibitors
# SJ-GBM2 3D tox = reduced viability of SJ-GBM2 3D spheroids, orthogonal test; shares compounds with ATXN2 expr inh; SJ-GBM2 3D spheroid viability, PI/Hoechst imaging, 72 h; Potency, µM (doses to about 30.7 µM), actives largely listed as inhibitors; actives 80% (n = 65); AID 1347136
# Daoy spheroid = Daoy 3D spheroid viability loss; shares compounds with ATXN2 expr inh; Daoy 3D spheroid viability, PI/Hoechst imaging, 72 h; Potency, µM (doses to about 30.7 µM), actives largely listed as inhibitors; actives 50% (n = 65); AID 1347137
# TC32 3D casp = caspase activation in TC32 3D spheroids, orthogonal test; shares compounds with ATXN2 expr inh; TC32 3D spheroids, caspase-3/7 fluorescence imaging, 24 h; Potency, µM (titrated, usually from 30.7 µM), usual class: inhibitors; actives 30% (n = 65); AID 1347138
# TC32 3D tox = kills TC32 spheroids in orthogonal 3D test | TC32 3D spheroid viability, PI/Hoechst imaging, 72 h | shares compounds with ATXN2 expr inh | actives 60% (n = 65) | Potency, µM (series often up to 30.7 µM), hits mostly inhibitors
# MG63 3D tox = kills MG-63 (6-TG R) spheroids in orthogonal 3D test; Potency, µM (titrated, usually from 30.7 µM), usual class: inhibitors; MG-63 (6-TG R) 3D spheroid viability, PI/Hoechst imaging, 72 h; shares compounds with ATXN2 expr inh; actives 50% (n = 65)
# RD spheroid = reduced viability of RD 3D spheroids, orthogonal test; actives 50% (n = 65); AID 1347141; shares compounds with ATXN2 expr inh; RD rhabdomyosarcoma 3D spheroid viability, PI/Hoechst imaging, 72 h; Potency, µM (doses to about 30.7 µM), hits mostly inhibitors
# * marks the source's active call; other numbers are inactive results; i = inactive; u = inconclusive; x = not tested or not shown; [ ] = dose if it differs, or a comment. Calls follow the shape of the dose curve; as a rule, active = well fitted curve in the direction sought with a large enough effect; inconclusive = small, poorly fitted or top-dose-only effect, or another doubt; inactive = no such curve, though single readings can be large; an effect the other way counts as inactive or inconclusive.
SMILES,HTT ATP protect,HepG2 tox-1,ATXN2 expr inh,ATXN viability,TGFb inhibitor,HttQ103 aggreg,TGFb confirm,HepG2 tox-2,TGFb CCL64 inh,COP TGFb inh,others
COC(=O)[C@H](Cc1ccccc1)NC(=O)c1ccc2ccccc2n1,x,2%,5%,i,-1%,x,x,x,x,x,
CC(C)c1ccc(NC(=O)c2cc3c([nH]c2=O)CC(C)(C)CC3=O)cc1,x,-25%,x,x,-16%,x,x,x,x,x,
COc1cc2ccccc2cc1C(=O)Nc1ccc(Cc2ccncc2)cc1,-77%,-17%,-19%,u,u,10µM*,8.2µM*,u,12µM*,43%,
C[C@H](O)[C@@H]1CN2CCc3c([nH]c4ccc(-c5ccc6c(c5)OCO6)cc34)[C@@H]2C[C@@H]1N(C)C(=O)Nc1cc(Cl)cc(Cl)c1,x,-95%,20µM*,16µM*,u,x,x,x,x,x,
COc1cccc2c1C(=O)c1c(O)c3c(c(O)c1C2=O)C[C@@](O)(C(=O)CO)C[C@@H]3O[C@H]1C[C@H](N)[C@H](O)[C@H](C)O1,-88%,5%,0.32µM*,4µM*,3.5µM*,x,0.16µM*,0.52µM*,1.3µM*,-1%,SK-N-SH 3D tox=0.18µM*;SJ-GBM2 3D tox=0.29µM*;Daoy spheroid=2.9µM*;TC32 3D casp=1µM*;TC32 3D tox=0.32µM*;MG63 3D tox=4.1µM*;RD spheroid=2.6µM*
